Experimental findings from the supplement of paper PMC10498489 are described below.

Screen size: about 2,300 compounds; about 330 (14%) showed activity. A selection follows. Values without a mark were called inactive.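 The calls were made as follows: active = median modified Z-score above 1.96; inactive = 1.96 or below.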

This test has as its system HepG2 Srxn1-GFP reporter cells (+30 nM CDDO-Me). Put plainly: Srxn1-GFP intensity median modified Z-score relative to plate median; higher = stronger NRF2 / oxidative stress reporter activation, active = hit call of the paper. The following applies: 10 µM; exposure time: 24h. In outline:
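HepG2 Srxn1-GFP BAC reporter cells were seeded at 20,000 per well in 96-well plates and co-exposed for 24 h to compound at 10 μM and an NRF2 activator at 30 nM, with DMSO at ≤0.1%, in three replicate plates. Cells were fixed with formaldehyde, stained with Hoechst and imaged by confocal microscopy, and cytoplasmic GFP was measured per cell, with images holding under 100 cells discarded. The reported value is the median over replicates of each plate's modified Z-score of GFP intensity. For this score, scaling used 1.4826 × median absolute deviation.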
Regarding `CCC(C)(C)O` [euspeclibcmpd964], the “Srxn1-GFP intensity median modified Z-score” value is -0.585.
With `C#CC(C)(O)CC` (stereo not drawn) [euspeclibcmpd1276], the “Srxn1-GFP intensity median modified Z-score” value was 1.99 (active).
Take `CC1C(=O)O[C@@H]2CCN3CC=C(COC(=O)[C@](C)(O)[C@]1(C)O)[C@H]23` (stereo partly drawn) [euspeclibcmpd1632]: the “Srxn1-GFP intensity median modified Z-score” value is -0.339.
Turning to `N=c1[nH]c(=N)[nH]c(=NC2CC2)[nH]1` [euspeclibcmpd1229], the “Srxn1-GFP intensity median modified Z-score” value is -0.282.
Turning to `CNC(=O)Oc1ccccc1OC(C)C` [euspeclibcmpd1026], the “Srxn1-GFP intensity median modified Z-score” value was -0.0719.
Turning to `c1ccc2c(c1)sc1ccccc12` [euspeclibcmpd88], the “Srxn1-GFP intensity median modified Z-score” value is 3.54 (active).
On to `c1ccc2c(c1)oc1ccccc12`, for which the “Srxn1-GFP intensity median modified Z-score” value is 0.352.
Regarding `C#CC1(O)CCC2C3CC=C4CC(=O)CCC4(C)C3CCC21C` (stereo not drawn) [euspeclibcmpd545], the “Srxn1-GFP intensity median modified Z-score” value was -0.576.
For `CN1C2C[C@H](OC(=O)C(CO)c3ccccc3)C[C@@H]1[C@@H](O)C2` (stereo partly drawn) [euspeclibcmpd1244], the “Srxn1-GFP intensity median modified Z-score” value is -0.443.
For the molecule `CC(C)CC(N(C)C)C1(c2ccc(Cl)cc2)CCC1` (stereo not drawn) [euspeclibcmpd2026], the “Srxn1-GFP intensity median modified Z-score” value is -0.299.
For the molecule `O=c1cccc2n1C[C@H]1CNCC2C1` [euspeclibcmpd1159], the “Srxn1-GFP intensity median modified Z-score” value was 0.6.
Regarding `C[N+]1(C)C2CC(OC(=O)C(CO)c3ccccc3)CC1C1OC12` (stereo not drawn) [euspeclibcmpd193], the “Srxn1-GFP intensity median modified Z-score” value is -0.176.
The same measure for `O=C(O)C1CCN1` (stereo not drawn): 1.24; for `C[N+](C)(C)CCCCCCCCCC[N+](C)(C)C` [euspeclibcmpd902]: 4.92 (active).
Regarding `NCC1(CC(=O)O)CCCCC1` [euspeclibcmpd872], the “Srxn1-GFP intensity median modified Z-score” value was -0.0794.
With `CN(C(=O)Oc1cccc2cccnc12)c1ccccc1`, the “Srxn1-GFP intensity median modified Z-score” value is 5.69 (active).
As to `COc1cc(OC)c2c(c1)O[C@H](c1ccc(OC)c(OC)c1)[C@@H](O)C2` [euspeclibcmpd1381], the “Srxn1-GFP intensity median modified Z-score” value was -0.52.
For `COc1cc2c(cc1-c1cc3cc4ccoc4cc3oc1=O)OCO2` [euspeclibcmpd1721] the value was 0.147; for `C[C@]12CCC3C(CC[C@H]4CC(=O)CC[C@]34C)C1CCC2=O` (stereo partly drawn) [euspeclibcmpd1450], -0.253.
With `N#CC(O[C@@H]1O[C@H](CO[C@@H]2O[C@H](CO)[C@@H](O)[C@H](O)[C@H]2O)[C@@H](O)[C@H](O)[C@H]1O)c1ccccc1` (stereo partly drawn) [euspeclibcmpd1342], the “Srxn1-GFP intensity median modified Z-score” value is -0.305.
For `O=C(N/N=C/c1ccc([N+](=O)[O-])o1)c1cc([N+](=O)[O-])cc([N+](=O)[O-])c1O` [euspeclibcmpd462] the value was 3.58 (active); for `COc1ccc2c(c1)[nH]c1c(C)nccc12` [euspeclibcmpd1501], 1.98 (active); for `Cc1nccc2c1[nH]c1ccccc12` [euspeclibcmpd1462], -0.275.
In the case of `CNc1ccc(C(=O)CC(O)CCC(C)C2OC(=O)CC(O)CC(=O)CC(O)CC(O)CC(O)CC(O)CC3(O)CC(O)C(C(=O)OC)C(CC(OC4OC(C)C(O)C(N)C4O)C=CC=CC=CC=CC=CC=CC=CC2C)O3)cc1` (stereo not drawn) [euspeclibcmpd1836], the “Srxn1-GFP intensity median modified Z-score” value was 0.559.
In the case of `NC1C[C@H]1c1ccccc1` (stereo partly drawn) [euspeclibcmpd300], the “Srxn1-GFP intensity median modified Z-score” value is 1.01.
As to `CCOC(=O)CC(SP(=S)(OC)OC)C(=O)OCC` (stereo not drawn) [euspeclibcmpd992], the “Srxn1-GFP intensity median modified Z-score” value was 0.167.
Turning to `OC[C@@H]1CCCN2CCCC[C@H]12` [euspeclibcmpd1729], the “Srxn1-GFP intensity median modified Z-score” value was -0.476.
Consider `CCN1C[C@@]2(COC)C3[C@@H](OC)[C@H]4[C@@H]1[C@]3(C(OC)C[C@H]2O)C1C[C@@]2(O)[C@H](OC(=O)c3ccccc3)C1[C@]4(OC(C)=O)[C@@H](O)[C@@H]2OC` (stereo partly drawn) [euspeclibcmpd686], for which the “Srxn1-GFP intensity median modified Z-score” value is 0.0544.
With `COP(=O)(OC)OC=C(Cl)Cl` [euspeclibcmpd1300], the “Srxn1-GFP intensity median modified Z-score” value is 1.08.
For the molecule `CN(C)C(=S)SSC(=S)N(C)C` [euspeclibcmpd571], the “Srxn1-GFP intensity median modified Z-score” value is 1.95.
As to `N#CC(=Cc1cccc(O)c1)C(=O)O` [euspeclibcmpd2014], the “Srxn1-GFP intensity median modified Z-score” value was 0.195.
Regarding `Oc1cc(Cl)ccc1Oc1ccc(Cl)cc1Cl` [euspeclibcmpd800], the “Srxn1-GFP intensity median modified Z-score” value was 3.85 (active).
The same measure for `Oc1ccc(Cl)cc1` [euspeclibcmpd227]: -0.0545.
Regarding `CC(Oc1ccc(Cl)cc1Cl)C(=O)O` (stereo not drawn) [euspeclibcmpd2066], the “Srxn1-GFP intensity median modified Z-score” value is 0.00229.
Take `CCOc1cc(C=O)ccc1O` [euspeclibcmpd2137]: the “Srxn1-GFP intensity median modified Z-score” value is 0.0734.
`CNc1ccccc1C(=O)O` [euspeclibcmpd1568]: the “Srxn1-GFP intensity median modified Z-score” value was -0.451.
Regarding `CCC(C)C(=O)O[C@@H]1C[C@@]2(C)[C@H](c3ccoc3)OC(=O)CC23OC2(C)O[C@]14[C@]1(C)[C@@H](CC(=O)OC)C5(C)CC1(O)[C@](O)(C5OC(=O)C1(C)OC1C)[C@@H](OC(C)=O)[C@]34O2` (stereo partly drawn) [euspeclibcmpd1590], the “Srxn1-GFP intensity median modified Z-score” value was 1.25.
As to `N=C(N)NOCCC(N)C(=O)O` (stereo not drawn) [euspeclibcmpd2161], the “Srxn1-GFP intensity median modified Z-score” value was -0.447.
